Data as given in PubChem BioAssay (NCI).
About 79,000 compounds went through this panel and 15% of them were active in at least one assay; those are over-represented in the sample as a whole. Values without a mark were called inactive. The source made the active and inactive calls. No stated cut-off is given here; in the data, active means growth inhibition above about 70%; inactive means the rest.

How the values were obtained:
[1] = NCI Yeast Anticancer Drug Screen. Data for the rad50 strain (AID 155);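 further: 0% = growth of vehicle-only cultures of the same strain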; details: S. cerevisiae rad50 strain growth inhibition, stronger effect = higher value
In short: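 DNA repair mutant yeast, compound exposure, growth read-out; inhibition is taken relative to vehicle.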

[2] = NCI Yeast Anticancer Drug Screen. Data for the mec2-1 strain (AID 157); details: S. cerevisiae mec2-1 strain, stronger effect = higher value
In short: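 Yeast mec2-1 mutant treated with compound. Readout: growth inhibition vs vehicle controls.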

[3] = NCI Yeast Anticancer Drug Screen. Data for the sgs1 mgt1 strain (AID 161);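 further: 0% = growth of cultures given vehicle only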; details: S. cerevisiae sgs1 mgt1 strain, stronger effect = higher value
In short: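 Inhibition of yeast growth, normalised to vehicle-treated controls, is reported for a strain bearing genetic alterations in DNA damage repair.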

[4] = NCI Yeast Anticancer Drug Screen. Data for the cln2 rad14 strain (AID 165);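 further: 0% = growth equal to vehicle treated cultures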; details: S. cerevisiae cln2 rad14 strain, stronger effect = higher value
In short: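 cln2 rad14 yeast strain; compound exposure; growth inhibition read vs vehicle controls.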

[5] = NCI Yeast Anticancer Drug Screen. Data for the bub3 strain (AID 167); details: S. cerevisiae bub3 mutant strain, stronger effect = higher value
In short: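 In this screen, a yeast mutant lacking normal mitotic checkpoint function is challenged with compound. Relative growth versus vehicle gives the inhibition value.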

[6] = NCI Yeast Anticancer Drug Screen. Data for the mlh1 rad18 strain (AID 175); details: S. cerevisiae mlh1 rad18 strain growth inhibition, stronger effect = higher value
In short: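 Yeast w/ defined DNA-repair lesions; compound exposure; growth vs vehicle controls → % inhibition.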

[7] = at 5.0 µM (retest, dose inferred, filed as 0.5)
[8] = at 50.0 µM (retest, dose inferred, filed as 5.0)

| SMILES | growth inhibition [1, 7] | growth inhibition [1, 8] | growth inhibition ([1]; at 50.0 µM) | growth inhibition [2, 7] | growth inhibition [2, 8] | growth inhibition ([2]; at 50.0 µM) | growth inhibition [3, 7] | growth inhibition [3, 8] | growth inhibition ([3]; at 50.0 µM) | growth inhibition [4, 7] [%] | growth inhibition [4, 8] | growth inhibition ([4]; at 50.0 µM) | growth inhibition [5, 7] | growth inhibition [5, 8] | growth inhibition ([5]; at 50.0 µM) | growth inhibition [6, 7] | growth inhibition [6, 8] | growth inhibition ([6]; at 50.0 µM) |
| --- | --- | --- | --- | --- | --- | --- | --- | --- | --- | --- | --- | --- | --- | --- | --- | --- | --- | --- |
| CCOC(=O)Nc1nc2ccc(SC#N)cc2s1 | 8% | 85% (active) | 92.9% (active) | 1% | 81% (active) | 64.8% | 9% | 96% (active) | 79.8% (active) | 6 | 88% (active) | 57.5% | 23% | 93% (active) | 88.2% (active) | 9% | 94% (active) | 50.5% |
| O=C(O)CCC(c1ccccc1)(c1ccccc1)c1ccccc1 | 66% | 99% (active) | 99.5% (active) | 53% | 100% (active) | 99.7% (active) | 54% | 99% (active) | 98.9% (active) | -59 | 99% (active) | 99% (active) | 80% (active) | -50% | 99.5% (active) | 64% | 99% (active) | 99.2% (active) |
| CC(=O)OC(OC(C)=O)c1ccc([N+](=O)[O-])o1 | -7% | -39% | 99.4% (active) | -23% | -22% | 99% (active) | -5% | -10% | 99.3% (active) | -3 | -23% | 99.2% (active) | -20% | -87% | 99.5% (active) | 5% | 4% | 99% (active) |
| CC1=C(C(=O)OCCO[N+](=O)[O-])C(c2ccccc2[N+](=O)[O-])C(C(=O)OC(C)C)=C(C)N1 (stereo not given) | 11% | 97% (active) | 83.5% (active) | 22% | 97% (active) | 87.7% (active) | -2% | 97% (active) | 90.3% (active) | 10 | 92% (active) | 86.9% (active) | -3% | 97% (active) | 89.6% (active) | 19% | 97% (active) | 85.5% (active) |
| Clc1ccc(Oc2nc(Cl)nc3[nH]ncc23)cc1 | 7% | 35% | 38% | 4% | 58% | 30.6% | 11% | 78% (active) | 72.9% (active) | 8 | 32% | -4.85% | 7% | 37% | 18.4% | 10% | 68% | 40.1% |
| Cc1cccc(/C=N\OCCc2ccccc2)n1 | 0% | 85% (active) | -3.05% | -6% | 53% | 80.2% (active) | 1% | 84% (active) | 16.6% | -14 | 21% | -14.1% | 2% | 94% (active) | 47.7% | -2% | 88% (active) | 32.8% |
| CCC(N)C(O)C(C)C (stereo not given) | -1% | 10% | 71.7% (active) | -1% | 1% | 2.6% | -3% | 2% | 14.3% | -2 | -2% | -10.6% | 3% | 17% | 13.2% | -1% | 3% | 10.6% |
| COc1cc(C(=O)CBr)c2ccc(Cl)cc2n1 | 73% (active) | 97% (active) | 84.8% (active) | 90% (active) | 98% (active) | 69.2% | 94% (active) | 97% (active) | 94% (active) | 59 | 97% (active) | 95.3% (active) | 87% (active) | 97% (active) | 70.3% (active) | 93% (active) | 97% (active) | 91.4% (active) |
| Fc1ccc(CSC(=S)Nc2ccc(Br)cc2)cc1 | 9% | 99% (active) | 91.2% (active) | 8% | 99% (active) | 90% (active) | 11% | 99% (active) | 94.8% (active) | -9 | 99% (active) | 56.2% | -6% | 99% (active) | 71.1% (active) | 21% | 99% (active) | 95.5% (active) |
| Nc1ncnc2nn(C3OC(CO)C(O)C3O)nc12 (stereo not given) | 15% | 20% | 29.1% | 2% | 6% | -26.2% | -7% | 6% | -22.1% | -29 | -18% | 33.1% | 0% | 1% | -70.4% | 4% | 0% | -4.75% |
| Cc1ccccc1Nc1nc(-c2ccccc2)nc(N)c1N=O | 9% | 98% (active) | 59.2% | 9% | 98% (active) | 43% | 32% | 98% (active) | 72.8% (active) | 13 | 97% (active) | 28.6% | 4% | 97% (active) | 45% | 9% | 97% (active) | 59% |
| O=C1C2=C(c3ccccc31)C(c1ccccc1Cl)NC(=S)N2 (stereo not given) | -5% | 11% | 82.2% (active) | -11% | 13% | 39.3% | -18% | -4% | 78.5% (active) | 20 | 40% | 63.4% | 14% | 60% | 70% (active) | -8% | 40% | 74.8% (active) |
| O=C1c2ccccc2/C=C\C(c2ccccc2)=N/N1c1ccccc1Cl | 7% | 52% | 84.8% (active) | 0% | 69% | 83.5% (active) | 9% | 81% (active) | 83.8% (active) | -2 | 37% | 60.2% | -4% | 52% | 85.2% (active) | 7% | 48% | 84.7% (active) |
| CCCCCC(O)C(C)CO (stereo not given) | 1% | -3% | 12.8% | -2% | -3% | -7.6% | -2% | -4% | -4.2% | -7 | -4% | 42.9% | 0% | -1% | 0.9% | -1% | -1% | 14.4% |
| CN1C(Cl)=NS(=O)(=O)c2ccccc21 | 18% | 22% | -23% | 14% | 19% | -5.6% | 9% | 18% | -12.4% | 20 | 20% | -1.3% | 15% | 11% | 6.35% | 15% | 25% | 8.95% |
| O=C(Cl)c1ccc(N=Nc2ccccc2)cc1 | 2% | 31% | 69.5% | -1% | 23% | 37% | -1% | 14% | 47.5% | 0 | 23% | 49.2% | 1% | 21% | 65.5% | 3% | 27% | 80% (active) |
| CC(=O)Nc1ccc2c(c1)C(=Nc1ccc(F)cc1)c1ccccc1-2 | 7% | 83% (active) | 54.1% | 0% | 84% (active) | 4.35% | 2% | 62% | 14.3% | -1 | 74% (active) | 40.4% | -4% | 47% | 45.4% | 0% | 94% (active) | 50.7% |
| OCC1(c2ccccc2)OC1c1ccccc1 (stereo not given) | -156% | -20% | 72.1% (active) | -50% | -27% | 62.6% | -65% | 16% | 37.6% | -66 | -34% | 69.5% | -71% | -51% | 74.8% (active) | -146% | -44% | 68% |
| C=CCOC(=O)OCCCO | 0% | -3% | 91.7% (active) | -1% | -1% | 99.2% (active) | 2% | -1% | 97.2% (active) | -5 | 2% | 95.8% (active) | -1% | -3% | 98.8% (active) | -1% | -1% | 95.5% (active) |
| Cc1nn(C(=O)c2ccccc2O)c2c1C(c1ccc([N+](=O)[O-])cc1)SC(N)=N2 (stereo not given) | 6% | 81% (active) | 35.5% | -4% | 80% (active) | 47% | -1% | 89% (active) | 69.5% | -8 | 36% | 12.3% | -8% | 71% (active) | 91.2% (active) | 10% | 96% (active) | 53.4% |
